# Data published in the supplement of paper PMC8975748.
# Structures can show the parent of a compound that is named as a salt.
# Tested on: Saccharomyces cerevisiae BY4741 SeMeCo community
# Assay: z-score of subpopulation abundance vs DMSO median, subpopulation auxotrophic for HM; higher = larger share of this subpopulation than in DMSO controls
# Conditions: 10 µM; 24 h; SM minimal medium; subpopulation (auxotrophy): HM
# Experimental: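 Fluorescent four-plasmid SeMeCo (self-establishing metabolically cooperating S. cerevisiae BY4741 community; plasmids pH-mRuby2, pL-mWasabi, pU-eCFP, pM-TagRFP657) was grown 24 h in minimal SM medium with each Selleck FDA-approved drug at 10 µM in 384-well plates. Cells were fixed and imaged by high-content confocal microscopy. For each auxotrophic subpopulation (and the prototroph), a z-score gives the deviation from the DMSO vehicle-control population median.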
row,Structure (SMILES),z-score of subpopulation abundance
1,CCOC(=O)c1ccc(O)cc1 [Ethylparaben],-0.62
2,O=C(O[C@@H]1C[C@@H]2C[C@H]3C[C@H](C1)N2CC3=O)c1c[nH]c2ccccc12 [Dolasetron Mesylate],1.09
3,C[C@@H](NCCCc1cccc(C(F)(F)F)c1)c1cccc2ccccc12 [Cinacalcet HCl],0.25
4,C1CCN2C[C@@H]3C[C@@H](CN4CCCC[C@@H]34)[C@H]2C1 [(-)-Sparteine Sulfate],0.08
5,Nc1nc(O)c2ncn(CCC(CO)CO)c2n1 [Penciclovir],0.31
6,CCN(CC)CCOC(=O)c1ccc(N)cc1 [Procaine HCl],-0.71
7,OC(CCN1CCCCC1)(c1ccccc1)C1CCCCC1 (stereo not given) [Trihexyphenidyl hydrochloride],-0.75
8,Cc1onc(-c2ccccc2)c1-c1ccc(S(N)(=O)=O)cc1 [Valdecoxib],-0.77
9,COc1ccc(Cl)cc1C(=O)NCCc1ccc(S(=O)(=O)NC(=O)NC2CCCCC2)cc1 [Glyburide (Glibenclamide)],0.56
10,O=C(Nc1cccc(C2=NCCN2)c1)Nc1cccc(C2=NCCN2)c1 [Imidocarb dipropionate],-0.79
11,Nc1ccc(S(=O)(=O)Nc2ncccn2)cc1 [Sodium sulfadiazine],0.17
12,N=C(N)NC(=O)c1nc(Cl)c(N)nc1N [Amiloride HCl],1.25
13,COc1c(N2C[C@@H]3CCCN[C@@H]3C2)c(F)cc2c(=O)c(C(=O)O)cn(C3CC3)c12 [Moxifloxacin HCl],0.67
14,CC[N+](CC)(CC)CCOc1cccc(OCC[N+](CC)(CC)CC)c1OCC[N+](CC)(CC)CC [Gallamine Triethiodide],-0.01
15,COc1ccccc1N1CCN(CCCNc2cc(=O)n(C)c(=O)n2C)CC1 [Urapidil HCl],-0.81
16,N=C(N)NS(=O)(=O)c1ccc(N)cc1 [Sulfaguanidine],-0.09
17,CCc1c(C)[nH]c2c1C(=O)C(CN1CCOCC1)CC2 (stereo not given) [Molindone hydrochloride],-0.54
18,CC1(C)S[C@@H]2[C@H](NC(=O)C(C(=O)O)c3ccccc3)C(=O)N2[C@H]1C(=O)O (stereo not given in full) [Carbenicillin disodium],0.66
19,CCC[C@@H]1C[C@@H](C(=O)N[C@@H]([C@H]2O[C@H](SC)[C@H](O)[C@@H](O)[C@H]2O)[C@H](C)Cl)N(C)C1 [Clindamycin HCl],0.38
20,COC(=O)C1=C(C)NC(C)=C(C(=O)OCCN2CCN(C(c3ccccc3)c3ccccc3)CC2)C1c1cccc([N+](=O)[O-])c1 (stereo not given) [Manidipine 2HCl],2.87

row,Structure (SMILES),z-score of subpopulation abundance
1,COc1cc2c(cc1OC)C(=O)C(CC1CCN(Cc3ccccc3)CC1)C2 (stereo not given) [Donepezil],0.52
2,CN(C)C(=O)COC(=O)Cc1ccc(OC(=O)c2ccc(NC(=N)N)cc2)cc1 [Camostat Mesilate],-0.32
3,NC12CC3CC(CC(C3)C1)C2 [Amantadine],-0.03
4,Clc1ccc(CSC(Cn2ccnc2)c2ccc(Cl)cc2Cl)cc1 (stereo not given) [Sulconazole Nitrate],2.74
5,COc1cc(N)c(Cl)cc1C(=O)NC1CCN(CCCOc2ccc(F)cc2)CC1OC (stereo not given) [Cisapride],-1.22
6,Cn1c(=O)c2[nH]cnc2n(C)c1=O [Aminophylline],0.42
7,OCCN(CCO)c1nc(N2CCCCC2)c2nc(N(CCO)CCO)nc(N3CCCCC3)c2n1 [Dipyridamole],6.49
8,CN(Cc1cnc2nc(N)nc(N)c2n1)c1ccc(C(=O)N[C@@H](CCC(=O)O)C(=O)O)cc1 [Methotrexate],6.94
9,CN(Cc1ccc(C(C)(C)C)cc1)Cc1cccc2ccccc12 [Butenafine HCl],-1.43
10,N/C(=N\N=C\c1ccc(Cl)cc1)N/N=C/c1ccc(Cl)cc1 [Robenidine Hydrochoride],11.4
11,NNc1nncc2ccccc12 [Hydralazine HCl],-0.62
12,CCCCC(=O)O[C@H]1CC[C@H]2[C@@H]3CCc4cc(O)ccc4[C@H]3CC[C@]12C [Estradiol valerate],-0.23
13,CN[C@H]1C(=O)N[C@@H]2Cc3ccc(cc3)Oc3cc4cc(c3O[C@@H]3O[C@H](C(=O)O)[C@@H](O)[C@H](O)[C@H]3NC(=O)CCCCCCCCC(C)C)Oc3ccc(cc3Cl)[C@@H](O)[C@@H]3NC(=O)[C@H](NC(=O)[C@@H]4NC(=O)[C@@H](NC2=O)c2cc(cc(O)c2Cl)Oc2cc1ccc2O)c1ccc(O)c(c1)-c1c(O[C@H]2O[C@H](CO)[C@@H](O)[C@H](O)[C@@H]2O)cc(O)cc1[C@@H](C(=O)NCCCN(C)C)NC3=O [Dalbavancin],-1.02
14,CN1C2CCCC1CC(NC(=O)c1nn(C)c3ccccc13)C2 (stereo not given) [Granisetron],0.6
15,CCCc1nn(C)c2c(=O)[nH]c(-c3cc(S(=O)(=O)N4CCN(C)CC4)ccc3OCC)nc12 [Sildenafil Mesylate],-0.05
16,O=C(O)c1cn(-c2ccc(F)cc2)c2cc(N3CCNCC3)c(F)cc2c1=O [Sarafloxacin HCl],-0.52
17,CN1CCc2cc3c(cc2C(=O)Cc2ccc4c(c2C1)OCO4)OCO3 [Protopine],-0.3
18,Cc1ccc(Nc2c(F)cccc2Cl)c(CC(=O)O)c1 [Lumiracoxib],0
19,COC(=O)Nc1nc2cc(Sc3ccccc3)ccc2[nH]1 [Fenbendazole],0.22
20,CCCCCCCCc1ccc(CCC(N)(CO)CO)cc1 [Fingolimod],-1.86
